# Assay outcomes: PubChem, several laboratories
# CYP2C19 inh: inhibitors of human CYP2C19. CYP2C19 Supersomes, luciferin-H EGE luminescence, 30 min. inhibition, % at 5 µM. 21% of 96,000 active. AID 778;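 active = CYP2C19 inhibition above a set limit at 5 µM in the primary screen, cut at about 50% in these data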
# Target sequence (P33261 whole entry, looked up): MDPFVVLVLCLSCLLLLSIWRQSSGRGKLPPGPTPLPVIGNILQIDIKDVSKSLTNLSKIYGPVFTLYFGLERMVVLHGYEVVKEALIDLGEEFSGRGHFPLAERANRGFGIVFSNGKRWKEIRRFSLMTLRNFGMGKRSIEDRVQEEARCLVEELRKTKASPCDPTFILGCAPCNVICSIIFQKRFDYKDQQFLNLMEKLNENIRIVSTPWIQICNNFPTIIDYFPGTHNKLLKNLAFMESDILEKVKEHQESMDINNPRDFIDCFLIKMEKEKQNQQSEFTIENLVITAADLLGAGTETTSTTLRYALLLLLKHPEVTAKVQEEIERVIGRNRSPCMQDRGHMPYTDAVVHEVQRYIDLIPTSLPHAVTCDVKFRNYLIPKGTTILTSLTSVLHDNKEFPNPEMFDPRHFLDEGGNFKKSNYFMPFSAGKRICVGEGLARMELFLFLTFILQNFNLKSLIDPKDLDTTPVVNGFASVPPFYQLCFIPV
# CYP2C9 inhib: human CYP2C9 inhibition; 20% of 96,000 active; P11712; inhibition, % at 5 µM; CYP2C9 Supersomes, luciferin-H conversion, luminescence;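 active = blocking of liver enzyme CYP2C9 beyond about 50% at 5 µM, limit read from the data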
# CYP2C19 activ: activators of human cytochrome P450 2C19; P33261; recombinant CYP2C19, luciferin-H EGE luminescence; active compounds read high; 0 = fully inhibited enzyme, 1 = untreated enzyme; activation factor at 5 µM; 96,000 tested, under 10 active; AID 1025;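 active = activation factor of at least 2 at 5 µM in the primary screen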
# CYP2C9 act: increases human cytochrome P450 2C9 activity; 1.4% of 96,000 active; activation factor at 5 µM; AID 1024; P11712; recombinant CYP2C9, luciferin-H conversion, luminescence; active compounds read high; factor 1 = untreated enzyme, 0 = blocked;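 active = activation factor of 2 or more for CYP2C9 at a 5 µM dose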
# Measles CPE: protection of cells from measles virus; Measles virus-infected cells, CPE protection, absorbance; protection (pct of control), % at 4 µM; 1.5% of 140,000 active; in the data active = protection mostly above about 24%, no sharp cut-off; inactive = mostly below about 26%
# A number is an active result; n = inactive; x = no result given. The list is not random: actives were taken first. Their share in the collection is about 22%.
SMILES,CYP2C19 inh,CYP2C9 inhib,CYP2C19 activ,CYP2C9 act,Measles CPE
Cn1c2c(c(=O)n(C)c1=O)C(c1ccc(Br)cc1)Nc1ccccc1O2 (configuration not stated),56,65,n,n,n
COC(=O)c1ccc(NS(=O)(=O)c2ccc3c(c2)oc(=O)n3C)cc1,89,90,n,n,n
CCC(=O)N1CCCc2cc(S(=O)(=O)N3CCN(c4ccccn4)CC3)ccc21,50,80,n,n,n
Cc1nc2ccc(S(=O)(=O)NCC(=O)N3CCC(N4CCCCC4)CC3)cc2s1,n,n,n,n,n
Cc1cccc(-c2onc3ccc(C4(C)OCCO4)cc23)c1,88,93,n,n,n
COc1cccc(C2(O)CCN(C(=O)c3cccs3)CC2)c1,n,n,n,n,n
C=CCn1c(CSCc2ccc(C)cc2)nnc1SCC(=O)NCc1ccccc1,80,79,n,n,n
O=C(Oc1cccc(NC(=O)c2ccco2)c1)c1cccc(S(=O)(=O)N2CCCCC2)c1,n,n,n,n,n
Cc1ccnc(NS(=O)(=O)c2ccc(CC(C)C)cc2)c1,71.5,n,n,n,n
CCCOC(=O)Oc1ccc2c(=O)c(Oc3cc(C)cc(C)c3)coc2c1,x,x,x,x,20
CC1CN(S(=O)(=O)c2cccc(-c3csc(-c4ccccc4)n3)c2)CC(C)O1 (configuration not stated),n,58,n,n,n
CCOc1cc(NC(=O)C2CCCCC2)c(OCC)cc1NC(=O)c1ccco1,n,n,n,n,n
Cc1cc(/C=N/n2cnnc2)c(C)n1-c1ccc2c(c1)OCO2,100,88,n,n,n
COCCn1c(-c2ccc(Cl)cc2)cnc1SCC(=O)NCc1cccs1,92,86,n,n,n
CCc1ccc(C(=O)COC(=O)c2cnccn2)cc1,n,n,n,n,n
COc1cc(NC(=O)C2=C(N3CCOCC3)/C(=C\c3ccc(Cl)cc3Cl)CC2)cc(OC)c1OC,x,x,x,x,n
CCn1c2ccccc2c2cc(NC(=O)c3cccc(OC)c3)ccc21,n,n,n,n,n
O=C1c2ccccc2C(=O)N1CCc1nc(-c2ccccn2)no1,n,n,n,n,n
CC(C)Oc1ccccc1OCCN(C)C,x,x,x,x,n
COCCn1nnnc1C1(N(Cc2cc3cc(C)ccc3[nH]c2=O)CC2CCCO2)CCN(C)CC1 (configuration not stated),n,n,n,n,x
Cc1c(C(=O)OCc2ccccc2)nnn1-c1nonc1N,99,n,n,n,n
CCc1nc2c(cnn2-c2ccc(Cl)cc2)c(=O)n1-c1ccc(OC)cc1,n,n,n,n,55.6
CC(C)C(NS(=O)(=O)c1cccc2nsnc12)C(=O)NCc1ccc2c(c1)OCO2 (configuration not stated),n,59,n,n,n
CC(=NCc1cccnc1)C1=C(O)c2ccccc2C1=O,n,n,n,n,n
CCC(CC)c1nnc(NC(=O)c2c(C)nn(Cc3ccccc3Cl)c2C)s1,n,52,n,n,n
SMILES,CYP2C19 inh,CYP2C9 inhib,CYP2C19 activ,CYP2C9 act,Measles CPE
COc1ccc(CC(=O)N2CCCc3ccccc32)cc1,55,n,n,n,n
Cn1c(SCc2ccccc2)nnc1-c1ccc2c(c1)OCO2,88,n,n,n,n
COc1ccc(OC)c(C(O)c2nc3ccccc3n2C(C)C)c1 (configuration not stated),74,n,n,n,n
Cc1nn(Cc2c(F)c(F)c(F)c(F)c2F)c(C)c1NC(=O)c1ccc(COc2ccc(F)cc2)o1,n,n,n,n,n
CCn1c(N)c(C(=O)Nc2ccccc2C(=O)OC)sc1=S,n,n,n,n,n
CCCNC(=O)c1cc(S(=O)(=O)N2CCc3ccccc32)ccc1F,x,x,x,x,n
CCOC(=O)N1CCN(Cc2nc3c(c(=O)n(C)c(=O)n3C)n2CCCc2ccccc2)CC1,n,70,n,n,n
CSCCC(NC(=O)c1ccccc1)C(=O)OCC(=O)Nc1ccc(C)c(Cl)c1 (configuration not stated),n,82.1,n,n,n
COc1cc(/C=N/NC(=O)CCc2c(C)n[nH]c2C)ccc1O,n,n,n,n,n
Cc1oc2ccc(NS(=O)(=O)c3cccc4cccnc34)cc2c1C(=O)OC(C)C,x,x,x,x,n
N#C/C(=C\c1ccc[nH]1)Sc1nc2ccccc2s1,92,77,n,n,n
CCCCOc1ccc(C(CC(=O)NC)C(=O)O)cc1 (configuration not stated),n,n,n,n,n
Cc1cc(=S)cc(C)n1CCCn1ccnc1,n,n,n,n,n
CCCCC(=O)c1ccc(O)cc1,n,n,n,2.2,n
CCOC(=O)c1ccc(S(=O)(=O)Nc2ccccc2-c2nnn(CC)n2)cc1,99,96,n,n,n
Cc1cc(=O)[nH]c(N/N=C/c2ccc(Br)s2)n1,x,x,x,x,n
CCN(c1ccccc1)S(=O)(=O)c1ccc(NC(=S)NC(=O)c2cccs2)cc1,n,77,n,n,n
COC(=O)c1sc2nc(C)c([N+](=O)[O-])c(C)c2c1N,x,x,x,x,n
COC(=O)CC1COc2ccccc2N1C(=O)c1ccc(OC)cc1 (configuration not stated),62,n,n,n,n
COc1ccc(CC(=O)N2CCN(c3ccccn3)CC2)cc1OC,52,n,n,n,n
Cc1cc2nc(C)n3c4ccccc4nc3n2n1,n,n,n,n,n
CN=C(Nc1cc(C)nn1-c1ccccc1)c1ccccc1,81,n,n,n,n
CS(=O)c1nc(-c2ccc(Br)cc2)cc(-c2ccccc2)c1C#N (configuration not stated),57.0,82.6,n,n,n
COc1ccc(OC)c(CN2C(=O)c3ccccc3C2C(=O)NCc2cccnc2)c1 (configuration not stated),56.8,51.3,n,n,n
CC(C)Sc1nc2sc(-c3ccccc3)cc2c(=O)n1N,n,n,n,n,n
SMILES,CYP2C19 inh,CYP2C9 inhib,CYP2C19 activ,CYP2C9 act,Measles CPE
Cc1cccc(C2(c3cccc(C)c3)OC(=O)c3ccccc32)c1,n,62,n,n,n
CCCC(=O)C1=C(O)C(C(=O)OC)C(C)(C)CC1=NC (configuration not stated),n,n,n,n,n
CCC(C)N1C(=O)/C(=C/c2c(NCCCOC(C)C)nc3c(C)cccn3c2=O)SC1=S (configuration not stated),n,57.2,n,n,n
O=C(NC1=NCCS1)c1cccc(S(=O)(=O)N2CCCCC2)c1,n,n,n,n,x
COC(=O)c1sc2ccccc2c1-n1cccc1C(=O)C(=O)Nc1ccc(C)cc1,n,100,n,n,n
COc1ccc(Cl)cc1C(=O)Nc1ccc2c(c1)OCO2,59,n,n,3.3,n
